Measured values as given in PubChem BioAssay (EPA / NIEHS).
Inconclusive results are not listed. The source made the active and inactive calls. How the source made its calls, unless noted: active means hit-call score of the fitted dose curve at least 0.9, where 1 is the maximum; inactive means score below 0.9.

Columns and labels:
[1] = read-out: Vascular cell adhesion molecule 1 (VCAM1), VCAM1 (gene 7412); experiment: BSK_LPS_VCAM1: BioMAP Diversity Plus: LPS Assay for Vascular cell adhesion molecule 1 (VCAM1) Biomarker Activity (AID 2283086); details: primary human HUVEC with PBMC; actives raise or lower the signal
How it was run: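 Measured by ELISA: VCAM-1 in LPS-activated HUVEC/PBMC co-cultures 24 h after treatment. Values reflect bidirectional fitting with DMSO as baseline.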

CD40, CD40 (gene 958) = experiment: BSK_SAg_CD40: BioMAP Diversity Plus: SAg Assay for CD40 Biomarker Activity (AID 2283088); details: primary human HUVEC with PBMC; actives raise or lower the signal
How it was run: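 Endpoint derived by fitting increases or decreases versus DMSO controls. CD40 is detected by fluorescence ELISA in a human vascular co-culture of endothelium and PBMC at 24 h.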

CD69, CD69 (gene 969) = experiment: BSK_SAg_CD69: BioMAP Diversity Plus: SAg Assay for CD69 Biomarker Activity (AID 2283089); details: primary human HUVEC with PBMC; actives raise or lower the signal;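 on AC50: cell surface CD69 protein quantified by ELISA with fluorescence detection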
How it was run: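 ELISA, fluorescence read-out: CD69 on human umbilical vein endothelial cell + PBMC co-culture, 24 h post-dosing. Gain or loss of signal fitted bidirectionally against DMSO baseline.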

[2] = read-out: E-selectin (Homo sapiens) (UniProt P16581); experiment: BSK_SAg_Eselectin: BioMAP Diversity Plus: SAg Assay for Eselectin Biomarker Activity (AID 2283091); details: primary human HUVEC with PBMC; actives raise or lower the signal
How it was run: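 Endpoint values derive from bidirectional fitting relative to DMSO, using ELISA-measured E-selectin in a human vascular co-culture (umbilical vein endothelium plus PBMC) sampled 24 h after dosing.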

[3] = read-out: Monokine induced gamma interferon (MIG), CXCL9 (gene 4283); experiment: BSK_SAg_MIG: BioMAP Diversity Plus: SAg Assay for Monokine induced gamma interferon (MIG) Biomarker Activity (AID 2283092); details: primary human HUVEC with PBMC; actives raise or lower the signal
How it was run: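 ELISA readout of MIG/CXCL9; primary human umbilical vein endothelial cells co-cultured with peripheral blood mononuclear cells; 24 h post-dose; gain/loss fit vs DMSO baseline.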

[4] = BSK_SAg_PBMCCytotoxicity: PBMC Cytotoxicity Assessment in the BioMAP Diversity Plus: SAg Assay (AID 2283093); details: primary human HUVEC with PBMC;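 further: fitted both ways against DMSO so a hit may be loss or gain of signal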;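 on AC50: PBMC superantigen activated with SEB plus TSST-1 one hour after compound addition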
How it was run: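 PBMC viability by Alamar Blue reduction, fluorescence read at 546/580 nm after 6 h dye exposure. Cells were dosed 1 h before SEB plus TSST-1 activation (20 ng/mL final each), then held 90 h; endothelial/PBMC human co-culture.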

[5] = read-out: Interleukin-8 (IL8), CXCL8 (gene 3576); experiment: BSK_SAg_IL8: BioMAP Diversity Plus: SAg Assay for Interleukin-8 (IL8) Biomarker Activity (AID 2283094); details: primary human HUVEC with PBMC; actives raise or lower the signal
How it was run: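 Primary human endothelial cells with PBMC, exposed 24 h; IL-8 determined by ELISA, analysed bidirectionally relative to DMSO.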

[6] = BSK_SAg_Proliferation: Cell Proliferation Assessment in the BioMAP Diversity Plus: SAg Assay (AID 2283095); details: primary human HUVEC with PBMC;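 further: relative cell number as total protein by SRB absorbance in sub-confluent culture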
How it was run: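 A human primary co-culture of umbilical vein endothelium and blood mononuclear cells receives compound; relative cell number is quantified at 96 h by SRB staining and 560 nm absorbance, with DMSO-referenced bidirectional curve fitting.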

[7] = BSK_SAg_SRB: Viability Assessment in the BioMAP Diversity Plus: SAg Assay (AID 2283096); details: primary human HUVEC with PBMC;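 further: cells read one day after compound addition; hits may be either gain or loss of signal compared with DMSO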
How it was run: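 Compounds were added to a human vascular co-culture of umbilical vein endothelium and PBMC. After 24 h, parallel cultures were fixed with 10% TCA, stained with 0.1% sulforhodamine B and read at 560 nm. Gain or loss of signal was fitted relative to DMSO.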

[8] = read-out: Monocyte Chemoattractant Protein-1 (MCP1), CCL2 (gene 6347); experiment: BSK_SAg_MCP1: BioMAP Diversity Plus: SAg Assay for Monocyte Chemoattractant Protein-1 (MCP1) Biomarker Activity (AID 2283090); details: primary human HUVEC with PBMC; actives raise or lower the signal
How it was run: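 Values derive from bidirectional fitting of ELISA-measured MCP1 against DMSO controls. Readings were taken 24 h after dosing human vascular endothelial cells co-cultured with peripheral blood mononuclear cells under superantigen stimulation.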

[9] = target: Cytochrome P450 2C19 (Homo sapiens) (UniProt P33261); experiment: NVS_ADME_hCYP2C19: NovaScreen (NVS) CYP450-related Enzyme Activity (ADME) Assay for human CYP2C19 (AID 2283113; active means hit-call score of the fitted dose curve at least 0.9, where 1 is the maximum;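 further: potency for inhibition seen as loss of fluorescent signal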)
How it was run: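 Biochemical CYP2C19 inhibition screen: insect-cell recombinant protein plus fluorescent substrate, 1 h, fluorescence intensity. Acetonitrile defined baseline activity. Single 10 uM concentration in duplicate, with concentration-response follow-up for actives.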

[10] = target: human Acetylcholinesterase (AChE), ACHE (gene 43) (UniProt P22303); experiment: NVS_ENZ_hAChE: NovaScreen (NVS) Enzymatic Assay for human Acetylcholinesterase (AChE) (AID 2283129; active means hit-call score of the fitted dose curve at least 0.9, where 1 is the maximum)
Chain of human Acetylcholinesterase (AChE), ACHE (gene 43) (P22303 whole entry, looked up): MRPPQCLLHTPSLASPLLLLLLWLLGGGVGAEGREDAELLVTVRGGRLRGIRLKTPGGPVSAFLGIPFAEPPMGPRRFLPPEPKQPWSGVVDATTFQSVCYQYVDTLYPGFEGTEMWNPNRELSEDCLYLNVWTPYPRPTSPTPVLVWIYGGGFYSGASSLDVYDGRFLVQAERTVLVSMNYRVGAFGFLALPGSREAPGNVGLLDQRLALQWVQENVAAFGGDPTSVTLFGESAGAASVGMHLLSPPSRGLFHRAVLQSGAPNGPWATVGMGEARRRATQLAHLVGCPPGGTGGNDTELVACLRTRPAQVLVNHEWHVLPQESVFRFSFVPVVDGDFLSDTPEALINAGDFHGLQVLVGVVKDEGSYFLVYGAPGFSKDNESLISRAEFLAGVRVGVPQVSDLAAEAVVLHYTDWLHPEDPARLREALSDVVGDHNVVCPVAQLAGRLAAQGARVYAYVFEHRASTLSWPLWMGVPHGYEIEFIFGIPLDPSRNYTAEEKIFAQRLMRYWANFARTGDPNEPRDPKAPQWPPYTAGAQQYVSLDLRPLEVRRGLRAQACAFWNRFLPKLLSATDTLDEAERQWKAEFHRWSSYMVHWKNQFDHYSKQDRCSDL
How it was run: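 Actives from a duplicate single-point screen (25 uM) were followed up in concentration series. Enzyme activity read by absorbance (colorimetric) 0.33 hour after dosing, cell-free, normalized to DMSO, with loss of signal scored.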

[11] = target: human CYP1A1, CYP1A1 (gene 1543) (UniProt P04798); experiment: NVS_ADME_hCYP1A1: NovaScreen (NVS) CYP450-related Enzyme Activity (ADME) Assay for human CYP1A1 (AID 2283100; active means hit-call score of the fitted dose curve at least 0.9, where 1 is the maximum)
Chain of human CYP1A1, CYP1A1 (gene 1543) (P04798 whole entry, looked up): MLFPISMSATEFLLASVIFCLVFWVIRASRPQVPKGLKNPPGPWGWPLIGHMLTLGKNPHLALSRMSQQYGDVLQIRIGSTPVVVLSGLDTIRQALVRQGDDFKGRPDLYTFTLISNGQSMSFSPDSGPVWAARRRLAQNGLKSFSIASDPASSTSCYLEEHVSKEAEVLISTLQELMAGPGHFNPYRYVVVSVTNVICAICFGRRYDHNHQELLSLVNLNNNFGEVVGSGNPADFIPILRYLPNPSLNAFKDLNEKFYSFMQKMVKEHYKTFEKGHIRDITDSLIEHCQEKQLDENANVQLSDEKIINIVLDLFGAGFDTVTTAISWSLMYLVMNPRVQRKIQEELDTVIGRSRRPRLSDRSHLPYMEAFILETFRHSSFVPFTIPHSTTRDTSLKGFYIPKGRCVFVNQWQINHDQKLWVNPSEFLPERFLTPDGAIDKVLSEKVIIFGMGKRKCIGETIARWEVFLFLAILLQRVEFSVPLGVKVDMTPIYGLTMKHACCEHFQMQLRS
How it was run: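 Inhibition of recombinant CYP1A1 turnover was assessed fluorometrically in a biochemical format 1 h after compound exposure. Testing began at 10 uM in duplicate and progressed to concentration series reaching 20 uM, with on-plate positive and negative controls.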

[12] = target: human CYP2B6, CYP2B6 (gene 1555) (UniProt P20813); experiment: NVS_ADME_hCYP2B6: NovaScreen (NVS) CYP450-related Enzyme Activity (ADME) Assay for human CYP2B6 (AID 2283101; active means hit-call score of the fitted dose curve at least 0.9, where 1 is the maximum)
Chain of human CYP2B6, CYP2B6 (gene 1555) (P20813 whole entry, looked up): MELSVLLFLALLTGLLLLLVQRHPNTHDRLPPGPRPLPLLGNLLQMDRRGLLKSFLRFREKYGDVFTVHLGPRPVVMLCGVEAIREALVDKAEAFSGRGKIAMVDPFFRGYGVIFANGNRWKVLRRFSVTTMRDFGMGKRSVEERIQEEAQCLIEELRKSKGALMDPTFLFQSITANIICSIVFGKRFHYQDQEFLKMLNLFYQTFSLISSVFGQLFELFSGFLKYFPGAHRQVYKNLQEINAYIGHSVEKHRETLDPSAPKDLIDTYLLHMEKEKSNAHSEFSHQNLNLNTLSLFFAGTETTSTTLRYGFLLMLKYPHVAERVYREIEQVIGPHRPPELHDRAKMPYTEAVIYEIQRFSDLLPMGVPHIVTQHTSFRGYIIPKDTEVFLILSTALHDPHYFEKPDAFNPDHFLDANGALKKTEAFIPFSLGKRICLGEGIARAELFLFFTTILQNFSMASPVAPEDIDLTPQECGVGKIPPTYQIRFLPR
How it was run: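 Fluorescence-based enzyme activity of recombinant human CYP2B6, measured 1 h post-dose against acetonitrile vehicle baseline. Screened at a single concentration of 10 uM in duplicate before concentration-response follow-up.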

[13] = target: human CYP2C9, CYP2C9 (gene 1559) (UniProt P11712); experiment: NVS_ADME_hCYP2C9: NovaScreen (NVS) CYP450-related Enzyme Activity (ADME) Assay for human CYP2C9 (AID 2283108; active means hit-call score of the fitted dose curve at least 0.9, where 1 is the maximum)
Chain of human CYP2C9, CYP2C9 (gene 1559) (P11712 whole entry, looked up): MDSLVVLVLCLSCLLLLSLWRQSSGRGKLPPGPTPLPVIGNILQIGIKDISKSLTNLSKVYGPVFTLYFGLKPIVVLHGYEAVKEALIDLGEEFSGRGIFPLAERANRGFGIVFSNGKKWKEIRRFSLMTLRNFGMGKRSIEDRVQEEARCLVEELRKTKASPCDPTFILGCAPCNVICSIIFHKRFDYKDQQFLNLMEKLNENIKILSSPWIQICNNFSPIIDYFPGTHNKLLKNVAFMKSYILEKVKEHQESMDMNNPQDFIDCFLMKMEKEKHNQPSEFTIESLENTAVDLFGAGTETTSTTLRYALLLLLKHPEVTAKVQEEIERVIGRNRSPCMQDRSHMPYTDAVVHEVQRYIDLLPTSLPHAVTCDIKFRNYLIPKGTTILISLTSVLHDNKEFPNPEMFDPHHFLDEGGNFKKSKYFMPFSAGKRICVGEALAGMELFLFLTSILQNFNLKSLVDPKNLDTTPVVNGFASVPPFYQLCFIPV
How it was run: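 Recombinant human CYP2C9 expressed in SF9 cells, fluorogenic substrate, fluorescence read 0.75 h after dosing. Chemicals first run in duplicate at 10 uM, with actives followed in concentration series; loss of signal versus acetonitrile baseline.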

[14] = target: Cytochrome P450 3A4 (Homo sapiens) (UniProt P08684); experiment: NVS_ADME_hCYP3A4: NovaScreen (NVS) CYP450-related Enzyme Activity (ADME) Assay for human CYP3A4 (AID 2283110; active means hit-call score of the fitted dose curve at least 0.9, where 1 is the maximum)
Chain of Cytochrome P450 3A4 (Homo sapiens) (P08684 whole entry, looked up): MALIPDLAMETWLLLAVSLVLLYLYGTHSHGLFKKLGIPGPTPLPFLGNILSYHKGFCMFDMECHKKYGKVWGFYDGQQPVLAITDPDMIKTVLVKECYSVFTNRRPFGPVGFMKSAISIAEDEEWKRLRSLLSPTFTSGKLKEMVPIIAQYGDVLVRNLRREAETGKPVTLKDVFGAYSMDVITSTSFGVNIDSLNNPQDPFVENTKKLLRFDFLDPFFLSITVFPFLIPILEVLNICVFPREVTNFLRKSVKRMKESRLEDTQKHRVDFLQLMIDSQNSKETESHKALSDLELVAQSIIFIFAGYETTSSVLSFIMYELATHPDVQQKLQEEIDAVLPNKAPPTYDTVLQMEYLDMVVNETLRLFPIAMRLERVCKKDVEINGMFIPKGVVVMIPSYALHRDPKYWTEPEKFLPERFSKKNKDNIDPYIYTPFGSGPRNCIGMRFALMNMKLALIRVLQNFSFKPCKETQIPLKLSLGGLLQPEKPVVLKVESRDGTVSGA
How it was run: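 Recombinant CYP3A4 from insect cells, fluorescence enzyme read-out, 0.33 h after chemical addition. Acetonitrile = negative control/baseline. Primary HTS: 10 uM in duplicate; actives re-tested in concentration series.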

Measured: AC50

Chain of E-selectin (Homo sapiens) (P16581 whole entry, looked up): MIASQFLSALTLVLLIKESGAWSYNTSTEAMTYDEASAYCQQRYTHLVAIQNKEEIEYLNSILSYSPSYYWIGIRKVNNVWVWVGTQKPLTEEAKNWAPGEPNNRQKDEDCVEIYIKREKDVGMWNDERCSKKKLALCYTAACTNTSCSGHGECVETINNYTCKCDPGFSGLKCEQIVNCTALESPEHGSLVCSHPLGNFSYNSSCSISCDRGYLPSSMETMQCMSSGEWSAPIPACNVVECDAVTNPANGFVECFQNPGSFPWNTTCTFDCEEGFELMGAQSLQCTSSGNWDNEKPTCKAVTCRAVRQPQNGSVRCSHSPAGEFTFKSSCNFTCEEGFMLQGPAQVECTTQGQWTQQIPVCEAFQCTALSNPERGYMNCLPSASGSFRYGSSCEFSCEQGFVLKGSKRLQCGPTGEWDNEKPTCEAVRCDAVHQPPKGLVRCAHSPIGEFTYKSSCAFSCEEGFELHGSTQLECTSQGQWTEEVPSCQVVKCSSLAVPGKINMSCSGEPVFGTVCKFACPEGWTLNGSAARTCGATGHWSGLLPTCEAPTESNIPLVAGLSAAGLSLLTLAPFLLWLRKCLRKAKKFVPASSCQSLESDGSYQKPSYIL

OCCCl
inactive: [1] | CD40, CD40 (gene 958) | CD69, CD69 (gene 969) | [2] | [3] | [4] | [5] | [6] | [7]

Nc1ccc([N+](=O)[O-])cc1
active: [9] 6.15 µM
not listed: [10] | [11] | [12] | [13] | [14]
inactive: all other assays above

c1ccc(C2CO2)cc1 (centres undefined)
inactive: [1] | CD40, CD40 (gene 958) | CD69, CD69 (gene 969) | [2] | [3] | [4] | [5] | [6] | [7]

CCCCCCCCOC(=O)c1ccc(C(=O)OCCCCCCCC)c(C(=O)OCCCCCCCC)c1
not listed: [8] | [9] | [11] | [12] | [13] | [14]
inactive: all other assays above

CCCCCOC(=O)c1ccccc1C(=O)OCCCCC
active: [1] 20 µM | CD40, CD40 (gene 958) 24.8 µM | CD69, CD69 (gene 969) 20 µM | [2] 32.4 µM | [5] 30.8 µM | [6] 31.9 µM | [7] 32.4 µM
inactive: [8] | [3] | [4] | [10]

CCCCC(CC)COC(=O)c1ccc(C(=O)OCC(CC)CCCC)c(C(=O)OCC(CC)CCCC)c1 (centres undefined)
not listed: [8] | [9] | [11] | [12] | [13] | [14]
inactive: all other assays above

COC(=O)Nc1nc2ccccc2[nH]1
inactive: CD40, CD40 (gene 958) | CD69, CD69 (gene 969) | [2] | [3] | [4] | [5]
active: [1] 11.3 µM | [6] 11.2 µM | [7] 9.84 µM

c1ccc2c(c1)oc1ccccc12
inactive: [1] | CD40, CD40 (gene 958) | CD69, CD69 (gene 969) | [2] | [3] | [4] | [5] | [6] | [7]

Nc1ccc(Cc2ccc(N)cc2)cc1
active: [2] 13.6 µM | [12] 719 nM | [9] 14.4 µM
not listed: [10] | [13] | [14]
inactive: all other assays above

CCC[CH2][Sn]([Cl])([CH2]CCC)[CH2]CCC
inactive: [10]
active: [1] 0.148 µM | CD40, CD40 (gene 958) 0.148 µM | CD69, CD69 (gene 969) 0.148 µM | [8] 148 nM | [2] 0.148 µM | [3] 0.148 µM | [4] 0.148 µM | [5] 0.148 µM | [6] 0.148 µM | [7] 0.148 µM

Cc1cc(N=Nc2ccccc2C)ccc1N
inactive: CD69, CD69 (gene 969) | [3] | [4]
active: [1] 20 µM | CD40, CD40 (gene 958) 30.7 µM | [2] 4.75 µM | [5] 29.2 µM | [6] 29.2 µM | [7] 9.88 µM | [11] 5.4 µM | [12] 1710 nM | [13] 4.5 µM | [9] 2.69 µM

OCCOCCO
not listed: [8] | [9] | [10] | [11] | [12] | [13]
inactive: all other assays above

CC(C)(OOC(C)(C)c1ccccc1)c1ccccc1
active: [1] 30.7 µM | CD40, CD40 (gene 958) 31 µM | CD69, CD69 (gene 969) 31.6 µM | [2] 37 µM | [3] 31.3 µM | [4] 27 µM | [5] 30.2 µM | [6] 16.4 µM | [7] 32.7 µM
